# An excerpt weighted towards active compounds, which were near 0.9% of everything screened.
# KAT2A inh: qHTS Assay for Inhibitors of GCN5L2; GCN5L2 HAT assay, ThioGlo1 CoA-SH fluorescence; Potency, µM (doses to about 58.9 µM), hits mostly inhibitors; 390,000 compounds, 0.21% hits; AID 504327, 2011
#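 Titration-based screen in which CoA formation is detected via maleimide probe ThioGlo1 (50uM) turning fluorescent on thiol reaction; substrates H3(1-25) 75uM and acetyl-CoA 70uM, GCN5L2 20nM, 20 min incubation at room temperature.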
# TDP1 inh: qHTS Assay for Inhibitors of Tyrosyl-DNA Phosphodiesterase (TDP1) | recombinant TDP1, AlphaScreen DNA substrate cleavage | Potency, µM (series often up to 130 µM), most hits filed as inhibitors | 350,000 compounds, 0.28% hits; note: nearly all actives have a fitted effect of over 40% in size
#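 Recombinant human Tdp1 (E. coli-expressed, 1 nM final) preincubated with compounds 15 min at room temperature, then 5'-biotin/3'-phosphotyrosine-FITC DNA substrate (15 nM final) added for 5 min. AlphaScreen beads (10 ug/ml final) added 10 min; cleavage lowers signal.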
# Lamin A splicing: qHTS Assay for Modulators of Lamin A Splicing; HeLa LMNA splicing GFP/RFP minigene ratio, 48 h; Potency, µM (top dose mostly 46.1 µM), most hits filed as inhibitors; 200,000 compounds, 0.01% hits; AID 1487, 2009; active = well fitted inhibition curve with a large enough effect in the signal ratio, with a control signal flat, not every such curve was filed as active; inconclusive = small, poorly fitted or top-dose-only effect, or effect the other way, or a change in a side signal; the % refers to the signal ratio
#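 S3 HeLa stable clones carrying a lamin A-EGFP splicing minigene plus DsRed2 were seeded at 600 cells/well in Opti-MEM with 2% FBS, pin-dosed and incubated 48 h at 37°C. Acumen cytometry (488 nm) gave the GFP/RFP total-intensity ratio.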
# BLM helicase inh: qHTS Assay for Inhibitors of Bloom's syndrome helicase (BLM) | RecQ-like DNA helicase BLM (Homo sapiens), P54132 | recombinant BLM DNA unwinding, fluorescence dequenching | Potency, µM (series often up to 56.1 µM), actives largely listed as inhibitors | 350,000 compounds, 0.2% hits; note: nearly all actives have a fitted effect of over 35% in size
# RECQ1 inh-1: qHTS Assay for Inhibitors of RecQ-Like Dna Helicase 1 (RECQ1) | ATP-dependent DNA helicase Q1 (Homo sapiens), P46063 | RECQ1 DNA unwinding, red fluorescence kinetic read | Potency, µM (highest dose often 57.3 µM), hits mostly inhibitors | 240,000 compounds, 0.54% hits; note: nearly all actives have a fitted effect of over 30% in size
# Target sequence (P46063 whole entry, looked up): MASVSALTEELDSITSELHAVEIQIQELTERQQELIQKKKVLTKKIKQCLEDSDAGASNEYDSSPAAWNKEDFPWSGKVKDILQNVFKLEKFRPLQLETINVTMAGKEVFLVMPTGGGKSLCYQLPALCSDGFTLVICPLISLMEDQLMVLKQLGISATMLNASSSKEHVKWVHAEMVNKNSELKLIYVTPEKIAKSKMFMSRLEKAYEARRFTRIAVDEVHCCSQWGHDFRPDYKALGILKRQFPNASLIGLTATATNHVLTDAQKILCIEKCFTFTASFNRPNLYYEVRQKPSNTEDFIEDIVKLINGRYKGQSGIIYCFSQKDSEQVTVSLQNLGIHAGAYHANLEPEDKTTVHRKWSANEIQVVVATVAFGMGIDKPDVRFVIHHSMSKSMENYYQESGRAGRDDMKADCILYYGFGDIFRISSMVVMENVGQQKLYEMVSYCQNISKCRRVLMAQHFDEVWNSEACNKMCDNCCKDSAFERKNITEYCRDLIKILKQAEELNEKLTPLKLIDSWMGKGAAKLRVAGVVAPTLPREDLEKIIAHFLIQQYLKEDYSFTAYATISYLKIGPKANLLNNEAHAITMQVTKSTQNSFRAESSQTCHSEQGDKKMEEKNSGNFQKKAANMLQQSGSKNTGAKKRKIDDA
#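 RECQ1T1 50 nM; forked duplex (20 bp + 30-nt ss tails) 200 nM, ATP 2 mM final; pH 8.0, 2 mM MgCl2, 2.5 ug/ml poly(dI-dC); 15 min compound preincubation; discontinuous kinetic read over 2 h at RT.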
# APE1 inh: qHTS Assay for Inhibitors of the Human Apurinic/apyrimidinic Endonuclease 1 (APE1) | DNA repair nuclease/redox regulator APEX1 (Homo sapiens), P27695 | 350,000 compounds, 0.35% hits | recombinant APE1, TAMRA/BHQ-2 abasic DNA cleavage fluorescence | Potency, µM (series often up to 65.8 µM), hits mostly inhibitors | AID 2517, 2012; note: nearly all actives have a fitted effect of over 55% in size
#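 Quantitative HTS: incision of a TAMRA/BHQ-2 double-stranded substrate bearing a tetrahydrofuran abasic site by 0.75 nM APE1 raises fluorescence. Substrate 50 nM final, added after 15 min compound preincubation at room temperature; progress as third-minus-first kinetic read difference.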
# RECQ1 inh conf: Confirmation qHTS Assay for Inhibitors of RecQ-Like Dna Helicase 1 (RECQ1) | shares compounds with RECQ1 inh-1 | RECQ1 helicase DNA unwinding, fluorescence | Potency, µM (top dose mostly 229 µM), most hits filed as inhibitors | 610 compounds, 28% hits | AID 2708, 2010; note: nearly all actives have a fitted effect of over 45% in size
# RECQ1 ADP FP: Counterscreen for RECQ1 Inhibitors: ADP Fluorescence Polarization Displacement Assay. shares compounds with RECQ1 inh-1. ADP fluorescence polarization displacement counterscreen. Potency, µM (highest dose often 228 µM), most hits filed as inhibitors. 530 compounds, 27% hits. AID 2711, 2010; note: nearly all actives have a fitted effect of over 45% in size
# RECQ1 inh-2: Confirmation qHTS Assay for Inhibitors of RecQ-Like Dna Helicase 1 (RECQ1) - Round 2 Cherry Picks | shares compounds with RECQ1 inh-1 | recombinant RECQ1 DNA unwinding, red fluorescence | Potency, µM (series often up to 119 µM), hits mostly inhibitors | 1,100 compounds, 15% hits; note: nearly all actives have a fitted effect of over 50% in size
# A number is an active result; n = inactive; u = inconclusive; x = not tested or not shown; [ ] = remark or other dose. Unless noted, calls come from the whole dose curve; as a rule, active = well fitted curve in the direction sought with a large enough effect; inconclusive = small, poorly fitted or top-dose-only effect, or another doubt; inactive = no such curve, though single readings can be large; an effect the other way counts as inactive or inconclusive.
SMILES,KAT2A inh,TDP1 inh,Lamin A splicing,BLM helicase inh,RECQ1 inh-1,APE1 inh,RECQ1 inh conf,RECQ1 ADP FP,RECQ1 inh-2
Cc1nc2ccc(C(=O)Nc3cccc([N+](=O)[O-])c3)cc2s1,n,n,u,n,u,n,x,x,n
COCCCN(C(=O)c1cc2c(s1)CCC2)c1c(N)n(Cc2ccccc2)c(=O)[nH]c1=O,n,x,x,u,14µM,u,40µM,u,u
Cc1cnc(CNc2ncnc3ccc(-c4ccc5c(c4)OCO5)cc23)cn1,n,x,n,n,20µM,n,x,x,u
O=C(c1ccc(Cl)cc1)N1CCN(c2cccc3[nH]ccc23)CC1,n,n,x,n,u,u,x,x,n
Cc1ccc(C(=O)Nc2ccccc2C(=O)NC(Cc2c[nH]c3ccccc23)C(=O)O)cc1 (configuration not stated),n,n,x,n,n,n,n,n,x
CCC1CC=CC2C1C(=O)N(Cc1ccccc1)C2c1ccc2ccccc2c1 (configuration not stated),x,n,x,n,n,n,x,x,x
CCNc1nc(C#N)nc2c1ncn2-c1cccc(Cl)c1,x,n,x,x,x,x,x,x,x
O=C(N/N=C/c1ccccc1Br)c1ccc(CSc2cccc3cccnc23)cc1,n,n,n,n,n,n,x,x,x
COC(=O)C1=C(C)N(c2cccc3ccccc23)C(=O)C1,n,n,n,n,u,n,x,x,n
CNC(=O)COC(=O)c1c2c(nc3ccccc13)CCC2,n,x,x,n,u,n,x,x,u
Cc1cc2ccccc2n1CCNC(=O)c1ccc(S(=O)(=O)N2CCCCC2)cc1,n,n,u,n,28µM,u,x,x,79µM
CS(=O)(=O)N1CCC2(CCCN(c3cccc(-c4ccccc4)c3)C2)CC1,n,x,x,n,28µM,n,x,x,u
O=C(NC(=S)Nc1ccc(N2CCCCC2)cc1)c1ccco1,n,n,n,n,n,n,x,x,x
Cc1ccccc1NC(=O)CN1C(=O)S/C(=C\c2ccc(-c3cccc(C(=O)O)c3C)o2)C1=O,n,n,x,n,n,n,x,x,x
COC(=O)C1=C(C)N=c2s/c(=C/c3cccs3)c(=O)n2C1c1cccs1 (configuration not stated),n,n,n,n,n,n,x,x,x
c1ccc(Nc2cccc3c(Nc4ccccc4)cccc23)cc1,n,n,n,n,u,n,x,x,n
Oc1ccccc1N=Nc1ccccc1O,n,n,u,n,n,n,x,x,x
COc1ccc(-c2cc(C(=O)NCCN3CCOCC3)c3ccccc3n2)cc1,n,n,n,n,n,n,x,x,x
CS(=O)(=O)c1ccc2nc(NC(=O)c3ccc(NS(=O)(=O)c4ccc(F)c(F)c4)cc3)sc2c1,n,n,x,n,32µM,n,x,x,n
O=C(Nc1nc2ccc(SC(F)F)cc2s1)c1ccc(NS(=O)(=O)c2ccc(F)c(F)c2)cc1,n,n,u,n,u,n,x,x,u
CCCOC(=O)NCCCN(C)C,n,n,x,n,n,n,x,x,x
CC(=O)Nc1ccc(OC(F)(F)C(F)F)c(NC(C)=O)c1,n,n,n,n,n,n,x,x,x
Cc1ccc(NC(=O)c2cccs2)cc1NC(=O)c1cccnc1,n,n,u,n,n,n,x,x,x
CCOc1cccc(NC(=O)c2ccc(S(=O)(=O)N3CCCC3)cc2)c1,n,x,x,n,13µM,n,x,x,n
N=c1c(C(=O)NCc2ccc(F)cc2)cc2c(=O)n3ccccc3nc2n1CCCN1CCOCC1,n,n,n,n,u,n,x,x,n
SMILES,KAT2A inh,TDP1 inh,Lamin A splicing,BLM helicase inh,RECQ1 inh-1,APE1 inh,RECQ1 inh conf,RECQ1 ADP FP,RECQ1 inh-2
COc1ccc2cc([S+]([O-])Cc3ncc(C)c(OC)c3C)nc2c1,n,x,x,x,x,x,x,x,x
Cc1cc(-c2csc(NC(=O)c3ccc(=O)n(C)n3)n2)c(C)n1CC1CCCO1 (configuration not stated),n,50µM,n,u,u,n,x,x,n
Cn1c(N)c(C(=O)COC(=O)CC(NC(=O)c2ccccc2Cl)c2ccccc2)c(=O)n(C)c1=O (configuration not stated),n,n,x,n,n,n,n,n,x
Cc1cc2nc3s/c(=C/c4ccc(-c5ccccc5C(=O)O)o4)c(=O)n3c2cc1C,n,x,x,n,x,n,x,x,x
COC(=O)CCCC1=CC2=CC(=O)C(C)(OC(=O)c3cccs3)C(=O)C2=CO1 (configuration not stated),x,n,x,n,u,u,x,x,u
O=C(O)CSc1nnc(Cn2nnc3ccccc32)n1CCc1ccccc1,n,n,n,n,n,n,n,n,x
COc1ccc2c(c1)c(=O)oc1cc(O)ccc12,n,n,x,n,n,n,x,x,x
Cc1cccc([S+](=O)([O-])NC2CCN(C#N)CC2)c1,x,n,x,x,x,x,x,x,x
CCOc1cc(NC(=O)c2cnccn2)c(OCC)cc1NC(=O)c1cccc(F)c1,n,n,n,n,n,n,n,u,x
